This is an account of results in PubChem BioAssay (Tox21).

A number with no mark means an inactive call. Results filed as inconclusive are left out. Active and inactive are the calls of the source. Unless noted, calls follow the shape of the full dose curve.

The nature of experiment [1]: Nuclear factor erythroid 2-related factor 2/antioxidant responsive element (Nrf2/ARE) small molecule agonists: qHTS cell viability counter screen in human keratinocytes (AID 1919968; active = well fitted curve in the direction sought with a large enough effect in the repeat runs; an effect the other way counts as inactive or inconclusive; also: nearly all actives have a fitted effect of over 55% in size). In a few lines:
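KeratinoSens HaCaT cells, 1,500/well, preincubated 5 h, then exposed to compounds in DMSO for 23 h at 37 C/5% CO2. Viability read as CellTiter-Fluor fluorescence after 1 h, in the same wells as the ARE-luciferase read.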
For orientation: qHTS replaces the single test concentration by a dilution series.

Experiment [2] in a line: Nuclear factor erythroid 2-related factor 2/antioxidant responsive element (Nrf2/ARE) small molecule agonists: luciferase reporter gene qHTS assay in human keratinocytes (AID 1919969). Also: nearly all actives have a fitted effect of over 35% in size. Also: potency is read from the fitted curve at half-maximal effect.
Experiment [3] has as its target Gonadotropin-releasing hormone receptor (Homo sapiens) (UniProt P30968). The experiment is described as follows: Human gonadotropin-releasing hormone receptor (GnRHR) small molecule agonists, calcium flux assay in GnRHR-HEK293 cells (AID 1920063). Also: nearly all actives have a fitted effect of over 35% in size. The method in brief:
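HEK293 cells stably expressing human GnRHR were dye-loaded for 1 h at 37 C. Compound was added in agonist mode and fluorescence (Ex/Em 480/540) recorded kinetically for 3 min. Fifteen concentrations, triplicates.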
In general terms: Calcium assays in cells follow changes in intracellular calcium, usually with a dye or a luminescent sensor.

Experiment [4] addresses KiSS-1 receptor (Homo sapiens) (UniProt Q969F8). The experiment is described as follows: Human kisspeptin (KISS1R) small molecule agonists, calcium flux assay in KISS1R-HEK293 cells (AID 1920064; active = well fitted curve in the direction sought with a large enough effect in the repeat runs; an effect the other way counts as inactive or inconclusive). In a few lines: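 HEK293 cells stably expressing human KISS1R were loaded with calcium dye for 1 h at 37 C, then given compound; fluorescence (Ex/Em 480/540) was read kinetically for 3 min. Fifteen concentrations, triplicate.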

A short description of experiment [5]: G protein-coupled receptor (GPCR) small molecule agonists, calcium flux assay: HEK293 wild type cell line counter screen (AID 1920065). The method in brief:
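Wild-type HEK293 cells plated 18 h, loaded with calcium dye 1 h at 37 C, then compounds added in agonist mode (ATP as positive control). Kinetic fluorescence Ex/Em 480/540 recorded 3 min at 1 sec intervals; 15 concentrations, triplicate.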

A short description of experiment [6]: p53 small molecule agonists, cell-based qHTS assay with human liver microsomes (AID 1963577).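 Also: p53 response element beta-lactamase reporter cells with liver microsomes plus NADPH.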 In a few lines: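 With metabolic activation: human liver microsomes (0.5 mg/mL final) plus NADPH (0.5 mg/mL final) added alongside compounds to p53RE-bla cells; 16 h 37 C exposure; beta-lactamase read by LiveBLAzer fluorescence.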
Experiment [7] is described as follows: p53 small molecule agonists, cell-based qHTS assay with rat liver microsomes (AID 1963578). The method in brief: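 Metabolic activation by rat liver microsomes and NADPH, each 0.5 mg/mL final, added right after compounds to p53RE-bla reporter cells (4,000/well, plated 5 h earlier). 16 h at 37 C, then LiveBLAzer substrate for 2 h at room temperature in the dark; fluorescence read-out.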

Experiment [8] in a line: p53 small molecule agonists, cell-based qHTS assay with human liver microsomes: qHTS cell viability counter screen (AID 1963579). Also: nearly all actives have a fitted effect of over 45% in size. Also: potency is read from the fitted curve at half-maximal effect. In a few lines:
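Metabolic activation used human liver microsomes and NADPH, both 0.5 mg/mL final, over 16 hours at 37 C on p53RE-bla cells (4,000/well). Cytotoxicity measured by CellTiter-Glo luminescence, 30 min at room temperature.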

Experiment [9] is described as follows: p53 small molecule agonists, cell-based qHTS assay with rat liver microsomes: qHTS cell viability counter screen (AID 1963580). Also: nearly all actives have a fitted effect of over 45% in size. The method in brief: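 Viability is assessed in parallel with the p53 reporter read: HCT-116 p53RE-bla cells receive compounds plus rat microsomes and NADPH (0.5 mg/mL final apiece), incubate 16 h at 37 C, and then CellTiter-Glo luminescence is recorded.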

Experiment [10] is described as follows: p53 small molecule agonists, cell-based qHTS assay: qHTS cell viability counter screen (AID 1963581). Also: nearly all actives have a fitted effect of over 45% in size. In a few lines:
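p53RE-bla HCT-116 cells, compounds added 5 h after plating and incubated 16 h at 37 C. Cytotoxicity measured in the same wells as intracellular ATP by CellTiter-Glo luminescence after 30 min at room temperature.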

Experiment [11] is described as follows: p53 small molecule agonists, cell-based qHTS assay (AID 1963582; active = well fitted activation curve with a large enough effect in the signal ratio in the repeat runs, not every such curve was filed as active; the % refers to the signal ratio). The method in brief:
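p53RE-bla reporter cells, compounds added in DMSO after 5 h plating, incubated 16 h at 37 C. Beta-lactamase read via 2 h room-temperature LiveBLAzer B/G FRET substrate, fluorescence intensity.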

The target in experiment [12] is 5-hydroxytryptamine receptor 2A (Homo sapiens) (UniProt P28223). As to the kind of experiment: 5-hydroxytryptamine receptor 2A (HTR2A) small molecule antagonists, cell-based qHTS assay (AID 1963586). Also: nearly all actives have a fitted effect of over 45% in size. In a few lines:
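Antagonist-mode intracellular calcium assay: DOI (4 nM) added after 5 min compound pre-incubation at room temperature to dye-loaded HTR2A-CHO cells. Fluorescence followed for 3 min, sampled every second.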

Experiment [13] shares this target. As to the kind of experiment: 5-hydroxytryptamine receptor 2A (HTR2A) small molecule agonists, cell-based qHTS assay (AID 1963587). Also: nearly all actives have a fitted effect of over 30% in size. In a few lines:
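CHO cells stably expressing human HTR2A, plated 18 h, loaded with calcium dye 1 h at 37 C. Agonist mode: compounds added and intracellular calcium fluorescence recorded kinetically for 2 min at 1 sec intervals.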

In experiment [14] the target is Muscarinic acetylcholine receptor M1 (Homo sapiens) (UniProt P11229). The experiment is described as follows: Cholinergic receptor muscarinic 1 (CHRM1) small molecule antagonists, cell-based qHTS assay (AID 1963588). Also: nearly all actives have a fitted effect of over 40% in size. The method in brief:
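CHRM1-CHO calcium-flux assay, antagonist mode. Cells were seeded 18 h, dye-loaded 1 h at 37 C and given compound for 5 min at RT, then acetylcholine was added at 50nM. FDSS fluorescence was read 3 min; 15 concentrations, three runs.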

Experiment [15] has the same target. As to the kind of experiment: Cholinergic receptor muscarinic 1 (CHRM1) small molecule agonists, cell-based qHTS assay (AID 1963589). Also: nearly all actives have a fitted effect of over 35% in size. In a few lines: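 CHO cells stably expressing human CHRM1 were loaded with calcium dye for 1 h at 37 C, then compound was added in agonist mode. Intracellular calcium fluorescence was followed kinetically at 1 s intervals. Fifteen concentrations were tested in three independent runs.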

The nature of experiment [16]: cAMP Responsive Elements (CRE) small molecule agonists, cell-based qHTS assay (AID 1963590). The method in brief:
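CRE-bla HEK 293T cells, 2,000/well in DMEM with 10% dialyzed FBS and 25 mM HEPES, pre-incubated 18 h at 37 C, then exposed to compound 3 h at 37 C. Beta-lactamase reporter read with LiveBLAzer B/G FRET substrate after 2 h at room temperature.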

In experiment [17] the target is Beta-2 adrenergic receptor (Homo sapiens) (UniProt P07550). As to the kind of experiment: Adrenergic beta2 receptor (ADRB2) small molecule antagonists, cell-based qHTS assay (AID 1963592). Also: nearly all actives have a fitted effect of over 50% in size. Also: potency is read from the fitted curve at half-maximal effect. In a few lines: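 Cells (CHO, stable ADRB2 overexpression) incubated 18-20hr at 37C; compounds added from DMSO; agonist mix (1nM isoproterenol, 100uM IBMX, 25uM Ro-20-1724) added; 0.5hr RT; d2-cAMP and anti-cAMP-cryptate added; 1hr RT; 665/615 nm read.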

Experiment [18] deals with D(2) dopamine receptor (Homo sapiens) (UniProt P14416). As to the kind of experiment: Dopamine D2 receptor (DRD2) small molecule agonists, cell-based qHTS assay (AID 1963594). Also: nearly all actives have a fitted effect of over 35% in size. In a few lines: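 HEK293 cells stably expressing human DRD2, pre-treated with PDE inhibitor Ro20-1724 (0.1 mM final) and compound 10 min at room temperature, then stimulated with NKH477 (200nM […]) for 30 min. cAMP read by HTRF (665/620 nm).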

For experiment [19] the target is unchanged. As to the kind of experiment: Dopamine D2 receptor (DRD2) small molecule antagonists, cell-based qHTS assay (AID 1963595; active = well fitted inhibition curve with a large enough effect in the signal ratio in the repeat runs, with a control signal flat; the % refers to the signal ratio). In a few lines: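 HEK293 cells stably expressing DRD2 were preincubated with 0.1 mM Ro20-1724, then with compound for 10 min at room temperature. Cells were stimulated with 200 nM NKH477 plus 12 nM quinpirole for 30 min, and cAMP was read by HTRF.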

The nature of experiment [20]: cAMP Responsive Elements (CRE) small molecule antagonists, cell-based qHTS assay (AID 1963591; active = well fitted inhibition curve with a large enough effect in the signal ratio in the repeat runs, not every such curve was filed as active; the % refers to the signal ratio). The method in brief:
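CRE-bla HEK293T cells plated 18 h, then given compound plus NKH477 at 0.25 uM final for 3 h at 37C. Beta-lactamase reporter read with LiveBLAzer B/G FRET substrate after 2 h at room temperature.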

Chain of Beta-2 adrenergic receptor (Homo sapiens) (P07550 whole entry, looked up): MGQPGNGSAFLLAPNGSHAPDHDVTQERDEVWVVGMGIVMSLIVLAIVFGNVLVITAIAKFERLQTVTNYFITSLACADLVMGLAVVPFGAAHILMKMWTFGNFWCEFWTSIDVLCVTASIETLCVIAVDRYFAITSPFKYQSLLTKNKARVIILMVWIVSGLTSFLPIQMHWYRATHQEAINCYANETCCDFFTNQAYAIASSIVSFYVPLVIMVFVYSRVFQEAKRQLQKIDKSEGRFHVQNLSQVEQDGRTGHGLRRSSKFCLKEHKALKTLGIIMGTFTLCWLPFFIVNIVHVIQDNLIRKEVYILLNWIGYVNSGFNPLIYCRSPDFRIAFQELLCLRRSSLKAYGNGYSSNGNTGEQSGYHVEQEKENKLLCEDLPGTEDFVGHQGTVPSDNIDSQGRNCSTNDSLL
Chain of 5-hydroxytryptamine receptor 2A (Homo sapiens) (P28223 whole entry, looked up): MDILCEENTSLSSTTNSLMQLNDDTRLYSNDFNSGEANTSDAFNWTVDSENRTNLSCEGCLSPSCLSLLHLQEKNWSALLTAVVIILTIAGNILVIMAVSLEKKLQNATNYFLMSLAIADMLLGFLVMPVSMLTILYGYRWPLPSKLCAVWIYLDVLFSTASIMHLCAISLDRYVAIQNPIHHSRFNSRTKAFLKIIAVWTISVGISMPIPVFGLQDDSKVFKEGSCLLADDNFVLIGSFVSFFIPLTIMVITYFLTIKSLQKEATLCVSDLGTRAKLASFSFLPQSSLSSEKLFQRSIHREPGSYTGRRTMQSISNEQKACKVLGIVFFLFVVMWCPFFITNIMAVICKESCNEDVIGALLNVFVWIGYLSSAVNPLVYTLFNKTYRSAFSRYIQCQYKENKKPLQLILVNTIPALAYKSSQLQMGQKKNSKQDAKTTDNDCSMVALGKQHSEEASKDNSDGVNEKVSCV
Chain of Muscarinic acetylcholine receptor M1 (Homo sapiens) (P11229 whole entry, looked up): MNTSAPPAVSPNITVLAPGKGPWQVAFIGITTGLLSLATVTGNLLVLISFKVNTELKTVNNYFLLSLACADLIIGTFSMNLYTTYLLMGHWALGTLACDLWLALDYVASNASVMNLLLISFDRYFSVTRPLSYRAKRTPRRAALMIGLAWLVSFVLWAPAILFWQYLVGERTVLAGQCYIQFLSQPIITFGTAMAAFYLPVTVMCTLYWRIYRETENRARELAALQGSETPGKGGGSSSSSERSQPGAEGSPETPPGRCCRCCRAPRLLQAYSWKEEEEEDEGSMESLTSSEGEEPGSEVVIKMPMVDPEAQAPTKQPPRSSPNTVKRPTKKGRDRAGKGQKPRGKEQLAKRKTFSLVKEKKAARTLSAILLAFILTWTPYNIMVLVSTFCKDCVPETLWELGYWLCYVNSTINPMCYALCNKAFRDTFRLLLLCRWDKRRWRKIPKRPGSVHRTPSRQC
Chain of D(2) dopamine receptor (Homo sapiens) (P14416 whole entry, looked up): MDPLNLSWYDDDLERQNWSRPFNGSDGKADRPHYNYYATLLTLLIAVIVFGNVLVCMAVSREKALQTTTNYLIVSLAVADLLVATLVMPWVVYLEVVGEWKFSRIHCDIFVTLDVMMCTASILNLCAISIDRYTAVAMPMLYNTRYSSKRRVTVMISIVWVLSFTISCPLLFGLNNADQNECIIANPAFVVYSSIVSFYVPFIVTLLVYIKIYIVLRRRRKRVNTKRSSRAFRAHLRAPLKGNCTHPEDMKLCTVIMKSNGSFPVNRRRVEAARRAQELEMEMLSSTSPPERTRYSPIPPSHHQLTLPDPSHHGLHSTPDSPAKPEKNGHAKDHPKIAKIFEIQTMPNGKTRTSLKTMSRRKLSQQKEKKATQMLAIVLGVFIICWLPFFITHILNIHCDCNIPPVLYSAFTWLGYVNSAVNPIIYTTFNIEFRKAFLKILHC
Chain of Gonadotropin-releasing hormone receptor (Homo sapiens) (P30968 whole entry, looked up): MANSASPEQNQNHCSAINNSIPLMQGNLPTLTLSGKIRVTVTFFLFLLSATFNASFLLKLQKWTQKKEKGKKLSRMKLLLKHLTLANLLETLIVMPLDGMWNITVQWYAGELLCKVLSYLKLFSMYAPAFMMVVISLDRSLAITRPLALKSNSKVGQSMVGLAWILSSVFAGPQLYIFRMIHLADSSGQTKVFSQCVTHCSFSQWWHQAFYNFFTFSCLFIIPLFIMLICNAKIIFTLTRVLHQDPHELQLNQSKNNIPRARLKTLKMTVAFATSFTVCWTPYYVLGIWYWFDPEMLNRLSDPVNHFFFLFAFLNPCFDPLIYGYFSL
Chain of KiSS-1 receptor (Homo sapiens) (Q969F8 whole entry, looked up): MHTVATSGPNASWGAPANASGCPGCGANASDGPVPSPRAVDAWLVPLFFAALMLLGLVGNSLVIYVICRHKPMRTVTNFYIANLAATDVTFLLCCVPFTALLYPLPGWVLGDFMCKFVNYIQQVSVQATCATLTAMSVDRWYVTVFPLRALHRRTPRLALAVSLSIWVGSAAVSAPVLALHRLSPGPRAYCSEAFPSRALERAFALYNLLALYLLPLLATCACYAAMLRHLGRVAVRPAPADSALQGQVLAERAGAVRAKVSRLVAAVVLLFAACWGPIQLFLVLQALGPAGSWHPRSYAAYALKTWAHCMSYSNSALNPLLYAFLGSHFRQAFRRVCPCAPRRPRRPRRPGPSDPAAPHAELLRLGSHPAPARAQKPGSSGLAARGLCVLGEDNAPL

Take `CC1=C(C)C(=O)C(C(CCCCCC(=O)O)c2ccccc2)=C(C)C1=O` (configuration not stated): the Potency entry in [1], in experiment [2], in experiment [3], in [6], in experiment [7] and in experiment [8] was “inactive” in each case. The Potency result in [9], in experiment [10], in experiment [11], in [12], in experiment [13] and in experiment [14] was “inactive” each time. Further, the Potency entry in experiment [15], in experiment [16], in experiment [17], in [18] and in [19] was “inactive” throughout. Also, the result in experiment [4] and in experiment [5] was inactive.

For the compound `C[C@]12C=CC(=O)C=C1[C@@H](F)C[C@@H]1[C@@H]2[C@@H](O)C[C@@]2(C)[C@H]1CC[C@]2(O)C(=O)CO`, the Potency result in experiment [1], in experiment [2], in experiment [3], in experiment [6], in experiment [7] and in experiment [8] was “inactive” throughout. In addition, the Potency result in [9], in experiment [10], in [11], in [12], in experiment [13] and in experiment [14] was “inactive” throughout. For the same compound, the Potency entry in experiment [15], in experiment [20], in experiment [17] and in [18] was “inactive” throughout. For the same compound, the result in [4] and in experiment [5] was inactive.

As to `Cc1ncc(CO)c(C=O)c1O`, the Potency entry in experiment [1], in experiment [2], in experiment [3], in experiment [6], in experiment [7] and in [8] was “inactive” each time. In addition, the Potency entry in [9], in [10], in experiment [11], in experiment [12], in experiment [13] and in experiment [14] was “inactive” throughout. Moreover, the Potency entry in [15], in experiment [16], in experiment [17], in experiment [18] and in experiment [19] was “inactive” in each case. For the same compound, the result in experiment [4] and in [5] was inactive.

In the case of `COc1cc2c(cc1OC)C(=O)C(CC1CCN(Cc3ccccc3)CC1)C2` (configuration not stated), the Potency result in experiment [1], in [2], in experiment [3], in experiment [6], in [7] and in experiment [8] was “inactive” in each case. Besides, the Potency entry in experiment [9], in experiment [10], in experiment [11], in [12], in experiment [13] and in [14] was “inactive” each time. The Potency entry in [15], in experiment [16] and in [18] was “inactive” in each case. The result in [4] and in experiment [5] was inactive. Moreover, the Potency in [17] was 18.8 µM (active).

Take `O=C(O)c1cccc(Cl)n1`: the Potency result in experiment [1], in experiment [3], in experiment [6], in [7], in [9] and in experiment [10] was “inactive” throughout. Besides, the Potency result in experiment [11], in [12], in experiment [13], in experiment [14], in experiment [15] and in experiment [20] was “inactive” throughout. Also, the Potency result in experiment [17], in experiment [18] and in [19] was “inactive” throughout. Further, the Potency in [2] is 68.6 µM (active); in [8], 40.8 µM (active). Also, the result in experiment [4] and in experiment [5] was inactive.

Consider `CCCCCOC(=O)CCC`, for which the Potency result in experiment [1], in experiment [2], in [3], in experiment [6], in experiment [7] and in experiment [8] was “inactive” in each case. Besides, the Potency result in experiment [9], in [10], in experiment [11], in experiment [12], in experiment [13] and in experiment [14] was “inactive” throughout. Also, the Potency result in experiment [15], in [16], in [20], in experiment [18] and in experiment [19] was “inactive” in each case. For the same compound, the result in [4] and in [5] was inactive.
